Results from the supplement of paper PMC10849652.
Of roughly 7,900 targets only a part is listed; those with a hit were picked by preference. About 0.6% of all pairs of compound and target were hits.

compound: CCCc1cc(C)[nH]c(=O)c1CNC(=O)c1cc(-c2ccnc(N3CCN(C)CC3)c2)cc2c1cnn2C(C)C; assay: log2 fold change, soluble protein after heating vs DMSO (PISA); higher = thermal stabilisation; K562 cells, 10 uM, 30 min; active = over 0.2 and 3.5 SD of the protein, either way, in both replicates (recomputed)
Method in brief: (§1)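 K562 cells (2×10^6 cells/mL) were treated with 10 μM compound for 30 min, and aliquots were heated for 3 min over 48°C-58°C. Pooled aliquots were extracted in PBS with 0.5% NP-40 at 4°C, and the supernatant after 21,000xg for 90 min was measured by TMTpro 16plex LC-MS/MS with channel sums equalised. Reported thermal stability, relative to control samples and from duplicates, is a log2 fold change.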

Sequence of UniProt Q16254 (Q16254 whole entry, looked up): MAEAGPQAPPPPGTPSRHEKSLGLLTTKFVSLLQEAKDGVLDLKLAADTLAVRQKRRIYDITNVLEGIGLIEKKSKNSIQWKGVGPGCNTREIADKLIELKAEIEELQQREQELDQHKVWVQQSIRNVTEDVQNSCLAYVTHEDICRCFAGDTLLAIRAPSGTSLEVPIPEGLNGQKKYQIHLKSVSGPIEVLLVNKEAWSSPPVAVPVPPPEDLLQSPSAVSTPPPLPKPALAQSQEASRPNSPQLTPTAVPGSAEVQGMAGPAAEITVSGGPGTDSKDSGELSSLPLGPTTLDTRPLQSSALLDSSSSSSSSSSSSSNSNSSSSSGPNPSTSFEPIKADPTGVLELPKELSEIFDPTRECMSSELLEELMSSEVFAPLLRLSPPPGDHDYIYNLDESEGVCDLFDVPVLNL
Sequence of UniProt Q15392 (Q15392 whole entry, looked up): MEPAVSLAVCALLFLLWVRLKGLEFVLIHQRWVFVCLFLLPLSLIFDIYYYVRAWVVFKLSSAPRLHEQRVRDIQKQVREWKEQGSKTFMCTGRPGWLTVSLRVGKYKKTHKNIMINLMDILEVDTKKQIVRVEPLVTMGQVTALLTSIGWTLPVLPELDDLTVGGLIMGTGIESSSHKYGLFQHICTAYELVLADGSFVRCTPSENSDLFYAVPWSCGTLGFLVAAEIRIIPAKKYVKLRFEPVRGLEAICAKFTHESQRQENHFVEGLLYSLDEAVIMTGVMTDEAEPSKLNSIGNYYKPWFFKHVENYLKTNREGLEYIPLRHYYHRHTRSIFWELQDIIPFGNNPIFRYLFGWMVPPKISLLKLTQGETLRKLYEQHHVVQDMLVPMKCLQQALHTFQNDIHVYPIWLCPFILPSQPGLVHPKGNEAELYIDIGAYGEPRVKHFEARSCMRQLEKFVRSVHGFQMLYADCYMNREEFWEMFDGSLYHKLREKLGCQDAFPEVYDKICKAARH
Sequence of UniProt Q96DA6 (Q96DA6 whole entry, looked up): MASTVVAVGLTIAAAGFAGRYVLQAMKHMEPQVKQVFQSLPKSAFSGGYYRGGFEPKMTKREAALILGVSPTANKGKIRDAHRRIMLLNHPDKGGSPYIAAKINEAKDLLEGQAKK
Sequence of UniProt P98082 (P98082 whole entry, looked up): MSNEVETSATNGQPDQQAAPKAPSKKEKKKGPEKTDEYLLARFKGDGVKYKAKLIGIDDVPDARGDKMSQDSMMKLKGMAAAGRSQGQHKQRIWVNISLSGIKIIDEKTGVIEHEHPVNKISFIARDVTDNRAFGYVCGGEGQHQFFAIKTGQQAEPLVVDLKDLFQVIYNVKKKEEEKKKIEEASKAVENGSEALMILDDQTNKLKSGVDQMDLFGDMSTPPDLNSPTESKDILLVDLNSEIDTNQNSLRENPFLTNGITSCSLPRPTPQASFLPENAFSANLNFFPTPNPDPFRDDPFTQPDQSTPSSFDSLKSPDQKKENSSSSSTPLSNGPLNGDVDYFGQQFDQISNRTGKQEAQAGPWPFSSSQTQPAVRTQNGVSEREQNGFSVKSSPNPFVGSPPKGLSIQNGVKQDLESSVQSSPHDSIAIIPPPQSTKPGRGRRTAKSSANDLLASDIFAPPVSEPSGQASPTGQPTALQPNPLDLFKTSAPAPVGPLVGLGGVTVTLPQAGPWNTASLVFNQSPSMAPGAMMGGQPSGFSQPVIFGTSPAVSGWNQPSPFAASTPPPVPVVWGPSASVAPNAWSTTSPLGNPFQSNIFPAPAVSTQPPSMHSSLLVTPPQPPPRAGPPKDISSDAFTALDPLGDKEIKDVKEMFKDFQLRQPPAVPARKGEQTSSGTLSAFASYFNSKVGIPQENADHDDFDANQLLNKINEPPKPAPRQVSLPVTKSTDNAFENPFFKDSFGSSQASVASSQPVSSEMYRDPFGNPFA
Sequence of UniProt P09622 (P09622 whole entry, looked up): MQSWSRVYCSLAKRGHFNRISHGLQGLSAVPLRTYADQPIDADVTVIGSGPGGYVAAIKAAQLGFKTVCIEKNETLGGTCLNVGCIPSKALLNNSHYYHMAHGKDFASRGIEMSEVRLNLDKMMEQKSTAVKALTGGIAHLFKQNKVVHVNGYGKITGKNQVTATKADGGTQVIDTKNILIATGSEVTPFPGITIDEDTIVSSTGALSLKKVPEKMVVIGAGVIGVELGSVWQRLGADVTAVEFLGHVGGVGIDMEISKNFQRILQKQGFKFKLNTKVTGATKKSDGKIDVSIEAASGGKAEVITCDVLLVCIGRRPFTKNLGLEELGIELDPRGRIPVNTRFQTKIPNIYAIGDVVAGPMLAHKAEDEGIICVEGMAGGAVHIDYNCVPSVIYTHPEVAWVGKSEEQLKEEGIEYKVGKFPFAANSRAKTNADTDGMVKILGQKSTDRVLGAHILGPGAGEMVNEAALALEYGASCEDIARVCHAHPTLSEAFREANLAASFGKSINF
Sequence of UniProt P35222 (P35222 whole entry, looked up): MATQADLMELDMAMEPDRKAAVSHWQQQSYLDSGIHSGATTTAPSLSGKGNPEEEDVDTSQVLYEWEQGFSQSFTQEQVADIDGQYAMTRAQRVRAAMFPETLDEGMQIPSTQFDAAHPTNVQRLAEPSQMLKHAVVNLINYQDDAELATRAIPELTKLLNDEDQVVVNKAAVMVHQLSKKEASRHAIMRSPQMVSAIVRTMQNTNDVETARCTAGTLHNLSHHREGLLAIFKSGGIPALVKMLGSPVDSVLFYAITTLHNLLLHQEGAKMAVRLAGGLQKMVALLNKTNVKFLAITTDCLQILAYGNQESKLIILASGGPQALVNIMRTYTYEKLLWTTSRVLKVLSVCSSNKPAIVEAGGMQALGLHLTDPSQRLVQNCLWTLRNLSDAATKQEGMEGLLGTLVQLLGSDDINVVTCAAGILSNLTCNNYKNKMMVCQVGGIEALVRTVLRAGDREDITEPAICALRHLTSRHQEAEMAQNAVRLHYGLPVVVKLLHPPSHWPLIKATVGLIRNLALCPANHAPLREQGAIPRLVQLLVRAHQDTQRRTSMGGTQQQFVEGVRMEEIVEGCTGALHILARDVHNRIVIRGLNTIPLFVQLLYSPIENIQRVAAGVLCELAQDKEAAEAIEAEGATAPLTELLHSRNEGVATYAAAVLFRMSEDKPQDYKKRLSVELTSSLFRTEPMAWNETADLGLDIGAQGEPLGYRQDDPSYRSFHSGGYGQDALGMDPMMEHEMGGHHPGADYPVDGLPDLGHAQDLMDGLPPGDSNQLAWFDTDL
Sequence of UniProt Q8N128 (Q8N128 whole entry, looked up): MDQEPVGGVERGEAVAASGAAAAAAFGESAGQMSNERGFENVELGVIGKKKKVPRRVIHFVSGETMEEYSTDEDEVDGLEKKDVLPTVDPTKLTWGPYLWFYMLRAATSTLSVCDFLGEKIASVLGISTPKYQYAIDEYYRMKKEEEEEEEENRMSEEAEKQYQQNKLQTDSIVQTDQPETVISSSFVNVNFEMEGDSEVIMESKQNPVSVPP
Sequence of UniProt Q14689 (Q14689 whole entry, looked up): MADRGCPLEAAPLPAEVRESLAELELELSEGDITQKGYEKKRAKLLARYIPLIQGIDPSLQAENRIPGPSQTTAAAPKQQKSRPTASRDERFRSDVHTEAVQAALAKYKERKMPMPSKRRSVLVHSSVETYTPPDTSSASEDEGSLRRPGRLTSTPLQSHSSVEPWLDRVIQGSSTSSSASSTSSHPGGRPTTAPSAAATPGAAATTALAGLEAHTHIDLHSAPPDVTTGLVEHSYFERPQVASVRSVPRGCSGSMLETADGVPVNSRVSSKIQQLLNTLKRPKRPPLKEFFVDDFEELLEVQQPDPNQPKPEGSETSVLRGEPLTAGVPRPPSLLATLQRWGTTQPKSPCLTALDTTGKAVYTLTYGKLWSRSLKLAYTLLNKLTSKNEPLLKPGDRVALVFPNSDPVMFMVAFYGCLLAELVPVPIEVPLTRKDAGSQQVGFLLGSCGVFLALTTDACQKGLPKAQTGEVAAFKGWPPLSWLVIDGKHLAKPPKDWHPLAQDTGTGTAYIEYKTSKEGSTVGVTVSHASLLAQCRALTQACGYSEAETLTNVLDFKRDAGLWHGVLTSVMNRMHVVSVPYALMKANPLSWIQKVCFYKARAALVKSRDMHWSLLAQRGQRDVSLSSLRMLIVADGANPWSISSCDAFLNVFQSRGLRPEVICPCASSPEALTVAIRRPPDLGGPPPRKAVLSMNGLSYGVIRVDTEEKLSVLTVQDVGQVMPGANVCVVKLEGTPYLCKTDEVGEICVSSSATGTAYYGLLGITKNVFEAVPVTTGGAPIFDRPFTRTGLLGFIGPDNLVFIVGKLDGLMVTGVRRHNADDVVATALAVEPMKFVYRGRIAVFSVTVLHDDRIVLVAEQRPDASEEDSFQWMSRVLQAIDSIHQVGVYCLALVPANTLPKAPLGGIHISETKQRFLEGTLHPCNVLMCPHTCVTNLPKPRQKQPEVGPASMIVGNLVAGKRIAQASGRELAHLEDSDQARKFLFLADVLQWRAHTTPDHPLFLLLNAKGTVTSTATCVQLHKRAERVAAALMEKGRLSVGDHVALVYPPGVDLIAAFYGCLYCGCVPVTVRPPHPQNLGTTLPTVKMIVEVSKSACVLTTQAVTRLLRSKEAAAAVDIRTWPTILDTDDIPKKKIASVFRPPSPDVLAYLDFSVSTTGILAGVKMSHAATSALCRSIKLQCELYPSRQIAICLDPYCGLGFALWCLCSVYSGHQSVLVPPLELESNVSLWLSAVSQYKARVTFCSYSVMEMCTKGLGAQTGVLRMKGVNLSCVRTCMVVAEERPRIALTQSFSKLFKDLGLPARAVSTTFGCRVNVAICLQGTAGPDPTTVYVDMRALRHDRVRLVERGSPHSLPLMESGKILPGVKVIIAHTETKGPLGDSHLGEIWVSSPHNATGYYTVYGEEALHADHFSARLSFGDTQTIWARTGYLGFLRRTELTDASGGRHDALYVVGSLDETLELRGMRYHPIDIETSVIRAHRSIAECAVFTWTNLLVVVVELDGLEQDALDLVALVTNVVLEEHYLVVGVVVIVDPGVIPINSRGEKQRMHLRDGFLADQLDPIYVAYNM
Sequence of UniProt Q96GE9 (Q96GE9 whole entry, looked up): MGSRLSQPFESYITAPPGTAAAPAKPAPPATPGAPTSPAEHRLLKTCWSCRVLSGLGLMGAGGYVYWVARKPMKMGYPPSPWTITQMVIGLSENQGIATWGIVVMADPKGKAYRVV

| Target | log2 fold change |
| --- | --- |
| FAM177A1 isoform 2 (UniProt Q8N128) | -0.02 (inactive) |
| E2F4 (UniProt Q16254) | 0.021 (inactive) |
| FAM50A (UniProt Q14320) | 0.014 (inactive) |
| DIAPH1 (UniProt O60610) | 0.08 (inactive) |
| DUS3L (UniProt Q96G46) | 0.036 (inactive) |
| DLD (UniProt P09622) | 0.029 (inactive) |
| CUEDC2 (UniProt Q9H467) | -0.01 (inactive) |
| DHCR24 (UniProt Q15392) | 0.434 (inactive) |
| CTNNB1 (UniProt P35222) | -0.134 (inactive) |
| DHX36 (UniProt Q9H2U1) | -0.005 (inactive) |
| DYNC1I2 isoform 5 (UniProt Q13409) | -0.007 (inactive) |
| DTNBP1 (UniProt Q96EV8) | -0.026 (inactive) |
| DIP2A (UniProt Q14689) | 0.336 (inactive) |
| DNAAF2 (UniProt Q9NVR5) | -0.065 (inactive) |
| DAB2 (UniProt P98082) | 0.036 (inactive) |
| DNAJC19 (UniProt Q96DA6) | -0.013 (inactive) |

compound: CCN(CC)Cc1ccc2cc(COC(=O)Nc3ccc(C(=O)NO)cc3)ccc2c1 [givinostat]; assay: as above
Method in brief: as §1

| Target | log2 fold change |
| --- | --- |
| ECPAS (UniProt Q5VYK3) | 0.118 (inactive) |
| FAAP100 (UniProt Q0VG06) | 0.024 (inactive) |
| DCTN1 isoform 4 (UniProt Q14203) | 0.104 (inactive) |
| DMAC1 (UniProt Q96GE9) | -0.179 (inactive) |
| DBNL isoform 3 (UniProt Q9UJU6) | 0.036 (inactive) |
| DNAJC24 (UniProt Q6P3W2) | 0.07 (inactive) |
| EIF4E2 (UniProt O60573) | 0.031 (inactive) |
| DHPS (UniProt P49366) | -0.001 (inactive) |
| DBR1 (UniProt Q9UK59) | -0.16 (inactive) |
| ELOC (UniProt Q15369) | -0.035 (inactive) |
| EXOC8 (UniProt Q8IYI6) | 0.028 (inactive) |
| EEF1D isoform 2 (UniProt P29692) | 0.038 (inactive) |
| DHRS7B (UniProt Q6IAN0) | -0.029 (inactive) |
| ERCC2 (UniProt P18074) | 0.095 (inactive) |
| EIF2S3 (UniProt P41091) | 0.028 (inactive) |
| CYP51A1 (UniProt Q16850) | 0.007 (inactive) |
| FAM114A2 (UniProt Q9NRY5) | -0.017 (inactive) |
| CUTA isoform 2 (UniProt O60888) | -0.044 (inactive) |
| EEF1B2 (UniProt P24534) | 0.023 (inactive) |
| DCTPP1 (UniProt Q9H773) | -0.019 (inactive) |

| Target | log2 fold change |
| --- | --- |
| EED, A0A5F9ZI63 | 0.082 (inactive) |
| DTWD1 (UniProt Q8N5C7) | -0.172 (inactive) |
| EEF1A1 (UniProt P68104) | -0.044 (inactive) |
| FAM177A1 isoform 2 (UniProt Q8N128) | -0.045 (inactive) |
| E2F4 (UniProt Q16254) | 0.05 (inactive) |
| FAM50A (UniProt Q14320) | 0.102 (inactive) |
| DIAPH1 (UniProt O60610) | 0.051 (inactive) |
| DUS3L (UniProt Q96G46) | -0.004 (inactive) |
| DLD (UniProt P09622) | -0.06 (inactive) |
| CUEDC2 (UniProt Q9H467) | 0.055 (inactive) |
| DHCR24 (UniProt Q15392) | 1.21 (active) |
| CTNNB1 (UniProt P35222) | 0.129 (inactive) |
| DHX36 (UniProt Q9H2U1) | -0.031 (inactive) |
| DYNC1I2 isoform 5 (UniProt Q13409) | -0.005 (inactive) |
| DTNBP1 (UniProt Q96EV8) | -0.014 (inactive) |
| DIP2A (UniProt Q14689) | -0.05 (inactive) |
| DNAAF2 (UniProt Q9NVR5) | 0 (inactive) |
| DAB2 (UniProt P98082) | 0.109 (inactive) |
| DNAJC19 (UniProt Q96DA6) | 0.005 (inactive) |

compound: CCN(CCCOc1ccc2c(Nc3cc(CC(=O)Nc4cccc(F)c4)[nH]n3)ncnc2c1)CCOP(=O)(O)O [barasertib]; assay: as above
Method in brief: as §1

| Target | log2 fold change |
| --- | --- |
| ECPAS (UniProt Q5VYK3) | 0.037 (inactive) |
| FAAP100 (UniProt Q0VG06) | 0.051 (inactive) |
| DCTN1 isoform 4 (UniProt Q14203) | 0.033 (inactive) |
| DMAC1 (UniProt Q96GE9) | 0.074 (inactive) |
| DBNL isoform 3 (UniProt Q9UJU6) | 0.045 (inactive) |
| DNAJC24 (UniProt Q6P3W2) | 0.008 (inactive) |
| EIF4E2 (UniProt O60573) | 0.083 (inactive) |
| DHPS (UniProt P49366) | 0.01 (inactive) |
| DBR1 (UniProt Q9UK59) | -0.022 (inactive) |
| ELOC (UniProt Q15369) | 0.026 (inactive) |
| EXOC8 (UniProt Q8IYI6) | 0.048 (inactive) |
| EEF1D isoform 2 (UniProt P29692) | 0.02 (inactive) |
| DHRS7B (UniProt Q6IAN0) | -0.004 (inactive) |
| ERCC2 (UniProt P18074) | -0.007 (inactive) |
| EIF2S3 (UniProt P41091) | -0.033 (inactive) |
| CYP51A1 (UniProt Q16850) | 0.01 (inactive) |
| FAM114A2 (UniProt Q9NRY5) | 0.01 (inactive) |
| CUTA isoform 2 (UniProt O60888) | 0.015 (inactive) |
| EEF1B2 (UniProt P24534) | 0.055 (inactive) |
| DCTPP1 (UniProt Q9H773) | 0.059 (inactive) |

| Target | log2 fold change |
| --- | --- |
| EED, A0A5F9ZI63 | -0.038 (inactive) |
| DTWD1 (UniProt Q8N5C7) | -0.027 (inactive) |
| EEF1A1 (UniProt P68104) | 0.052 (inactive) |
| FAM177A1 isoform 2 (UniProt Q8N128) | 0.037 (inactive) |
| E2F4 (UniProt Q16254) | 0.054 (inactive) |
| FAM50A (UniProt Q14320) | 0.026 (inactive) |
| DIAPH1 (UniProt O60610) | 0.077 (inactive) |
| DUS3L (UniProt Q96G46) | 0.021 (inactive) |
| DLD (UniProt P09622) | 0 (inactive) |
| CUEDC2 (UniProt Q9H467) | 0.091 (inactive) |
| DHCR24 (UniProt Q15392) | 0.088 (inactive) |
| CTNNB1 (UniProt P35222) | 0.04 (inactive) |
| DHX36 (UniProt Q9H2U1) | -0.064 (inactive) |
| DYNC1I2 isoform 5 (UniProt Q13409) | -0.013 (inactive) |
| DTNBP1 (UniProt Q96EV8) | 0.01 (inactive) |
| DIP2A (UniProt Q14689) | 0.118 (inactive) |
| DNAAF2 (UniProt Q9NVR5) | -0.009 (inactive) |
| DAB2 (UniProt P98082) | 0.072 (inactive) |
| DNAJC19 (UniProt Q96DA6) | 0.007 (inactive) |
